PubChem BioAssay (Tox21)
Records with an inconclusive call do not appear. Activity calls are given as the source filed them. Unless noted, calls come from the whole dose curve; as a rule, active = well fitted curve in the direction sought with a large enough effect in the repeat runs; inconclusive = weak or mixed curves; inactive = no such curve, though single readings can be large; an effect the other way counts as inactive or inconclusive.

How the values were obtained:
[1] = qHTS assay to identify small molecule agonists of the estrogen receptor beta (ER-beta) signaling pathway - cell viability counter screen (AID 1259380); note: nearly all actives have a fitted effect of over 30% in size
In short: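 CellTiter-Glo read, 30 min RT, same wells as bla assay; cells ER-beta-UAS-bla HEK293T; 16 hr compound, 37C; medium 2% charcoal-stripped FBS.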

[2] = biological target: Androgen receptor (Homo sapiens) (UniProt P10275); assay: qHTS assay to identify small molecule agonists of the androgen receptor (AR) signaling pathway in the presence of an antagonist (AID 1259381; calls by dose curve; note: nearly all actives have a fitted effect of over 15% in size; note: potency is the fitted concentration of half-maximal effect)
In short: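 Test compounds at 15 concentrations were incubated for 16hr with MDA-kb2 reporter cells in presence of 3.0uM nilutamide (final). Signal: ONE-Glo luciferase luminescence.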

[3] = qHTS assay to identify small molecule antagonists of the estrogen receptor beta (ER-beta) signaling pathway - cell viability counter screen (AID 1259382);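 note: HEK293T cells carrying ER-beta-UAS-bla reporter stimulated with estradiol; series mostly up to about 92 µM; nearly all actives have a fitted effect of over 55% in size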
In short: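 In this multiplexed counter screen, cells were seeded at 2,000 per well in medium with 2% charcoal-stripped FBS and incubated 6 hr before compound and 1nM final E2 were added. Sixteen hours later, ATP-based luminescence reported viability.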

[4] = biological target: Estrogen receptor (Homo sapiens) (UniProt P03372); assay: qHTS assay to identify small molecule agonists of the estrogen receptor alpha (ER-alpha) signaling pathway in the presence of an antagonist (AID 1259383; calls by dose curve; note: top concentration of the series differs between compounds; nearly all actives have a fitted effect of over 15% in size)
In short: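 Stably transfected VM7Luc4E2 reporter cells, kept 5 days in charcoal-stripped serum, received ICI-182,780 at 10.0nM final before compound addition. Following 22hr incubation at 37C and 5% CO2, luciferase signal was read by luminescence.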

[5] = qHTS assay to identify small molecule agonists or antagonists of the thyroid stimulating hormone receptor (TSHR) signaling pathway - wild type cell line counter screen (AID 1259384; calls by dose curve)
In short: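 Wild-type HEK293 cells were plated 18 h at 37 C/5% CO2, pin-dosed with compound plus Ro20-1724 medium, held 30 min at room temperature, then given cAMP-d2 and anti-cAMP-cryptate; fluorescence was read after 1 h. Fifteen concentrations, triplicate.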

[6] = biological target: Thyrotropin receptor (Homo sapiens) (UniProt P16473); assay: qHTS assay to identify small molecule antagonists of the thyroid stimulating hormone receptor (TSHR) signaling pathway (AID 1259385; calls by dose curve; note: nearly all actives have a fitted effect of over 20% in size)
In short: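 TSHR-HEK293 cells were plated and held 18 h at 37C/5% CO2, then given compound plus Ro20-1724 and stimulated with TSH at 1.5 ng/mL final. After 30 min at room temperature, cAMP was detected with cAMP-d2/anti-cAMP-cryptate (1 h) by fluorescence.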

[7] = qHTS assay to identify small molecule agonists of the estrogen receptor alpha (ER-alpha) signaling pathway in the presence of an antagonist - cell viability counter screen (AID 1259386);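 note: cells exposed to compounds for 22 h at 37 °C before the viability read; nearly all actives have a fitted effect of over 30% in size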; note: potency is the fitted concentration of half-maximal effect; for activity change, negative = cytotoxicity: series mostly up to about 92 µM
In short: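 Viability counter screen using VM7Luc4E2 (full-length ER-alpha, four ERE-luciferase). The cells were treated with compounds alongside ICI-182,780 10.0nM for 22hr, and live-cell protease fluorescence was quantified with CellTiter-Fluor.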

[8] = biological target: Progesterone receptor (Homo sapiens) (UniProt P06401); assay: qHTS assay to identify small molecule agonists of the progesterone receptor (PR) signaling pathway (AID 1346784; calls by dose curve; note: nearly all actives have a fitted effect of over 30% in size)
In short: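 The screen uses PR-UAS-bla HEK 293T cells in charcoal-stripped serum (2%). Compounds are applied for 16 hr at 37C after a 6 hr pre-incubation, and reporter activity is detected with a FRET beta-lactamase substrate after 2 hr at room temperature.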

[9] = qHTS assay to identify small molecule antagonists of the progesterone receptor (PR) signaling pathway - cell viability counter screen (AID 1346798); note: series mostly up to about 92 µM; nearly all actives have a fitted effect of over 50% in size
In short: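 Viability was determined by ATP-based luminescence (CellTiter-Glo) in PR-UAS-bla HEK293T cells cultured in 2% charcoal-stripped serum and incubated 16 hr with compounds under R5020 stimulation.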

[10] = qHTS assay to identify small molecule agonists of the progesterone receptor (PR) signaling pathway - cell viability counter screen (AID 1346799; calls by dose curve; note: nearly all actives have a fitted effect of over 45% in size)
In short: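 Viability was scored by ATP luminescence (CellTiter-Glo, 30 min, room temperature) in the same wells used for the reporter readout, after 16 hr compound exposure of PR-UAS-bla HEK293T cells.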

[11] = qHTS assay to identify small molecule antagonists of the TGF-beta/Smad signaling pathway - cell viability counter screen (AID 1346824); note: nearly all actives have a fitted effect of over 50% in size
In short: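 SBE-bla HEK 293T cells were plated overnight at 37 C, then given compounds in DMSO plus TGF-beta1 (added as 0.25 ng/mL solution) for 5 hr. After the bla read, CellTiter-Glo was added to the same wells and luminescence read after 30 min at room temperature.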

[12] = qHTS assay to identify small molecule agonists of the TGF-beta/Smad signaling pathway (AID 1346859; active = well fitted activation curve with a large enough effect in the signal ratio in the repeat runs, not every such curve was filed as active; the % refers to the signal ratio; note: series mostly up to about 77 µM)
In short: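 Dual-wavelength fluorescence (460/530 nm emission) quantified beta-lactamase expression under the Smad binding element in HEK 293T cells following 5 hr compound treatment at 37 C.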

[13] = biological target: Thyrotropin-releasing hormone receptor (Homo sapiens) (UniProt P34981); assay: qHTS assay to identify small molecule agonists of the thyrotropin-releasing hormone receptor (TRHR) signaling pathway (AID 1346891; calls by dose curve;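 note: HEK293 cells expressing TRHR with calcium dye readout; series mostly up to about 58 µM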)
In short: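 Kinetic fluorescence (3 min, 1 s intervals) reported intracellular calcium after compound transfer onto TRHR-Hek293 cells pre-loaded with dye for 2 h at 37 °C.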

[14] = Caspase-3/7 induction in HepG2 cells by small molecules, qHTS assay (AID 1346978); note: nearly all actives have a fitted effect of over 15% in size
In short: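 Wild-type HepG2 cells (2,000/well) were settled 5 h at 37 C, 5% CO2, then exposed to compounds in DMSO for 17 h. Caspase-3/7 activity was read by luminescence 30 min after adding Caspase-Glo 3/7 reagent at room temperature.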

[15] = Caspase-3/7 induction in CHO-K1 cells by small molecules, qHTS cell viability counter screen (AID 1346979); note: nearly all actives have a fitted effect of over 35% in size; note: potency is the fitted concentration of half-maximal effect
In short: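 Seeding: 1,500 CHO-K1 cells/well. Rest: 5hr, 37C. Treatment: compounds in DMSO, 16hr. Read: CellTiter-Fluor, 1hr, fluorescence.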

[16] = Caspase-3/7 induction in CHO-K1 cells by small molecules, qHTS assay (AID 1346980); note: nearly all actives have a fitted effect of over 15% in size
In short: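 Wild-type cells were seeded at 1,500 per well and settled 5 hr at 37 C, 5% CO2, then exposed to DMSO-dissolved compounds for 17 hr. Caspase-Glo 3/7 reagent was added, and luminescence was read after 30min at room temperature.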

[17] = qHTS assay to identify small molecule agonists of the TGF-beta/Smad signaling pathway - cell viability counter screen (AID 1346829); note: top concentration of the series differs between compounds; nearly all actives have a fitted effect of over 45% in size
In short: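 Same-well cytotoxicity: CellTiter-Glo added after the 2 hr room-temperature beta-lactamase substrate step, luminescence measured 30 min later; cells had 5 hr of compound at 37 C.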

[18] = biological target: Thyrotropin-releasing hormone receptor (Homo sapiens) (UniProt P34981); assay: qHTS assay to identify small molecule antagonists of the thyrotropin-releasing hormone receptor (TRHR) signaling pathway (AID 1346877; active = well fitted inhibition curve with a large enough effect in the repeat runs, not every such curve was filed as active; note: series mostly up to about 51 µM)
In short: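 Following an 18 h incubation at 37 °C and a 2 h calcium dye load, TRHR-HEK293 cells were exposed to compound (5 min, room temperature) and challenged with TRH, 1 nM final.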

[19] = Human pregnane X receptor (PXR) small molecule agonists, qHTS cell viability counter screen (AID 1346977); note: nearly all actives have a fitted effect of over 50% in size
In short: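 HepG2 cells stably carrying the PXR-Luc reporter are cultured with 5% charcoal-stripped FBS and treated with compounds for 24hr. CellTiter-Fluor is added at 23hr and fluorescence is read after 1hr.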

[20] = biological target: Progesterone receptor (Homo sapiens) (UniProt P06401); assay: qHTS assay to identify small molecule antagonists of the progesterone receptor (PR) signaling pathway (AID 1346795; active = well fitted inhibition curve with a large enough effect in the signal ratio in the repeat runs, not every such curve was filed as active; the % refers to the signal ratio)
In short: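 After 6 hr plating at 37C in 2% stripped-serum medium, PR-UAS-bla HEK293T cells got compounds, then 1 nM R5020. Sixteen hours later, LiveBLAzer substrate was applied for 2 hr at room temperature and fluorescence was recorded.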
% is set by controls: 0 for no effect and ±100 for the full control effect.

Chain of Thyrotropin receptor (Homo sapiens) (P16473 whole entry, looked up): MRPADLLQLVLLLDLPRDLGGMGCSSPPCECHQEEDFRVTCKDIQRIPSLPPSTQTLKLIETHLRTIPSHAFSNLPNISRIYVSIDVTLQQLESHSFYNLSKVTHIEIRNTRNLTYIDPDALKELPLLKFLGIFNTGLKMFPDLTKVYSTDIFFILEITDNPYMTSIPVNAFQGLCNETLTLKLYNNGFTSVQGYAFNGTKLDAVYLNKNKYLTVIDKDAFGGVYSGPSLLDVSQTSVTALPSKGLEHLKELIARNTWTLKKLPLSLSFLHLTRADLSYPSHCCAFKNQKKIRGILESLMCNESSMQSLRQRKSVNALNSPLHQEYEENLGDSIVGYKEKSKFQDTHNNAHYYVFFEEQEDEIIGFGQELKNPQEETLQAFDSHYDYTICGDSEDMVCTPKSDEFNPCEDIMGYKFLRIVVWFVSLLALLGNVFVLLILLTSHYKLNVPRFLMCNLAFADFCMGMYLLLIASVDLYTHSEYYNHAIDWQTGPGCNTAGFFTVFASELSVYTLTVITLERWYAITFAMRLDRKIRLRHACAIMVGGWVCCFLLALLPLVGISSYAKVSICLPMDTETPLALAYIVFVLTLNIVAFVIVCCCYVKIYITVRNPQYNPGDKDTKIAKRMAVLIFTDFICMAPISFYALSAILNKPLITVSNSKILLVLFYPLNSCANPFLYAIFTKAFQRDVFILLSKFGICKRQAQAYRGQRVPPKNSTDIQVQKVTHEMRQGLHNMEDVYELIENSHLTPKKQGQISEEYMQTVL
Chain of Estrogen receptor (Homo sapiens) (P03372 whole entry, looked up): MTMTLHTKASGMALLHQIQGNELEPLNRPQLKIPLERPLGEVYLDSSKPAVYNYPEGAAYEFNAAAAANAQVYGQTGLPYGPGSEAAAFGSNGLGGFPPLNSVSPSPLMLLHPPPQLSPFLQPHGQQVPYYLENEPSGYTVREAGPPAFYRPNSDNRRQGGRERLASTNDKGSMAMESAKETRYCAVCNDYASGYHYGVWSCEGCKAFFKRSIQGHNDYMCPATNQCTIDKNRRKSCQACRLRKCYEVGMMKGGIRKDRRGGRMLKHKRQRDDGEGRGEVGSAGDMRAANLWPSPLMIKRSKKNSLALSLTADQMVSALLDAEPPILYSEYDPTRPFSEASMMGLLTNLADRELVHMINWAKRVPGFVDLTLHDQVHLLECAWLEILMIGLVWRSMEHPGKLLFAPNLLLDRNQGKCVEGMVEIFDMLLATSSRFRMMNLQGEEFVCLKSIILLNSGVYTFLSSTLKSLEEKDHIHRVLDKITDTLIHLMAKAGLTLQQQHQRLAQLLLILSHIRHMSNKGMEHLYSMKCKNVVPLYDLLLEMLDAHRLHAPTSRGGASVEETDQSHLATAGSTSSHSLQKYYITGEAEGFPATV
Chain of Progesterone receptor (Homo sapiens) (P06401 whole entry, looked up): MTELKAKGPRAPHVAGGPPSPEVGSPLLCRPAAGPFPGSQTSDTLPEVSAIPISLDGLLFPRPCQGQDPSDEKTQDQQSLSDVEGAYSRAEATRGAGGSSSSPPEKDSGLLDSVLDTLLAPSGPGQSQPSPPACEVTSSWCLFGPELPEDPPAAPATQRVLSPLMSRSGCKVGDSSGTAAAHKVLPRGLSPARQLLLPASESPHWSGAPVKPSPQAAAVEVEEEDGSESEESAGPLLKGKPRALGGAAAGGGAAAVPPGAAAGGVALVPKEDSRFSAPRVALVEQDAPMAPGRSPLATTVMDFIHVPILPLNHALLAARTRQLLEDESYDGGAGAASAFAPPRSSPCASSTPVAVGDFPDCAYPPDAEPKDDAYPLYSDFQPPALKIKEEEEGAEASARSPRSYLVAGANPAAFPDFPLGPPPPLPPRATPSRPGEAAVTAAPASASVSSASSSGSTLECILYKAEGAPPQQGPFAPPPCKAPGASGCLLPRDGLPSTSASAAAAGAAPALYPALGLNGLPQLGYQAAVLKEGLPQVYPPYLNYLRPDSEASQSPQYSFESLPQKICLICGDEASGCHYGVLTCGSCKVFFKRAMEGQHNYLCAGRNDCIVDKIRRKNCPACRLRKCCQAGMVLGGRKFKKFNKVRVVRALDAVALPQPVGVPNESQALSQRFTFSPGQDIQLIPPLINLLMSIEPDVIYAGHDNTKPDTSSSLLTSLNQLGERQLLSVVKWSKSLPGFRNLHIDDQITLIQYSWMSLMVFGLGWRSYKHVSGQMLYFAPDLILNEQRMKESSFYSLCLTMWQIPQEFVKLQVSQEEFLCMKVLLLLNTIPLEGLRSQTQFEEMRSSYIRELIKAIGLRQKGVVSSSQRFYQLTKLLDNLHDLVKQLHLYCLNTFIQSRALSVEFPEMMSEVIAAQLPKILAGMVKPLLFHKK
Chain of Androgen receptor (Homo sapiens) (P10275 whole entry, looked up): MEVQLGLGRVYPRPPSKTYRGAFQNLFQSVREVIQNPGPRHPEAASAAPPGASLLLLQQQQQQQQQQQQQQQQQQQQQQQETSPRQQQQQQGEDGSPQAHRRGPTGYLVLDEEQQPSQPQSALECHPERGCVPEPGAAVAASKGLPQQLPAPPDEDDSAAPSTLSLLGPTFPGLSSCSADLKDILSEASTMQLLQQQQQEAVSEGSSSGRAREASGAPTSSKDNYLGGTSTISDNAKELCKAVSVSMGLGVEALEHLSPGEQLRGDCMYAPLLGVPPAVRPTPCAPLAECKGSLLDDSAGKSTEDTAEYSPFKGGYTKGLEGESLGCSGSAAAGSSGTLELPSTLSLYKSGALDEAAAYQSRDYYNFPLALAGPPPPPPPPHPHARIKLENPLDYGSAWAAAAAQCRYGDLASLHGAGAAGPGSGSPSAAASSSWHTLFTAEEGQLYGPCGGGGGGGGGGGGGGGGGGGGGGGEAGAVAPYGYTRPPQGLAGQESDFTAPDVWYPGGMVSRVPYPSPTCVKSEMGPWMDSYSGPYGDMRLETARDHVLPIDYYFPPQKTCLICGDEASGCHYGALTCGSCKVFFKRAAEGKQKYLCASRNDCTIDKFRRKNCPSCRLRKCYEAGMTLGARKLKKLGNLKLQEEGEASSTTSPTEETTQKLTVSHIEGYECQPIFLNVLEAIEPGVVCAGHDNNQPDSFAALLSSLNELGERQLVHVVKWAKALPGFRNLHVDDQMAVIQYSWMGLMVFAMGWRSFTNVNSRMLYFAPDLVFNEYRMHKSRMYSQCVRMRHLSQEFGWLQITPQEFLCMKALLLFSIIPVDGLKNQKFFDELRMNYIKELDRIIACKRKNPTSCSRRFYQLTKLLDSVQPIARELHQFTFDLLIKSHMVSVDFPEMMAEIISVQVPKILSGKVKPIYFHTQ
Chain of Thyrotropin-releasing hormone receptor (Homo sapiens) (P34981 whole entry, looked up): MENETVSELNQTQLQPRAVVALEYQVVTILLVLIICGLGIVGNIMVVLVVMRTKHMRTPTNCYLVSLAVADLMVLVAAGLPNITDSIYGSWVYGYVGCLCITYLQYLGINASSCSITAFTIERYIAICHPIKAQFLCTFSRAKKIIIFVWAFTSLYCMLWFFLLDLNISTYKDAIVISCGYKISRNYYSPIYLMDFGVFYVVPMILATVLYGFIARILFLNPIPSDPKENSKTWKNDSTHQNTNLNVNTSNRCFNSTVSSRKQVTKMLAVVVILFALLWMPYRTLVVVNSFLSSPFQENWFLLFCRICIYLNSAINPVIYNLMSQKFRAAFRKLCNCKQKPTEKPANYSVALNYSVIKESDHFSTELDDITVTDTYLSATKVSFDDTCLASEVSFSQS

Cc1ccc(N=Nc2c(O)ccc3ccccc23)c(C)c1
active: Potency [2] 0.335 µM | Potency [7] 7.5 µM | Potency [15] 7.5 µM
inactive: Potency [1] | Potency [3] | Potency [4] | Potency [5] | Potency [6] | outcome [8] | Potency [9] | Potency [10] | Potency [11] | outcome [12] | Potency [13] | Potency [14] | Potency [16]

COc1cc2ncnc(Nc3cccc(Cl)c3)c2cc1OC
inactive: activity change, negative = cytotoxicity [1] -15.7% [at 19 µM] | activation [2] -2.82% [at 19 µM] | activity change, negative = cytotoxicity [3] 0.759% [at 19 µM] | activation [4] -1.36% [at 19 µM] | cAMP activity change [5] 2.68% [at 18.9 µM, active compounds read high] | activity change, negative = inhibition [6] 1.54% [at 19 µM] | activity change, negative = cytotoxicity [7] -5.87% [at 19 µM] | activation [8] -0.0125% [at 19 µM] | viability change, negative = cytotoxic [11] 0.414% [at 15.8 µM] | activity change, negative = cytotoxicity [17] 9.42% [at 15.8 µM] | activation [12] -4.98% [at 15.8 µM] | activity, negative = inhibition [18] -3.3% [at 10.5 µM] | activation [13] -0.271% [at 11.8 µM] | caspase activation [14] 0.14% [at 19 µM] | caspase-3/7 activation [16] -2.78% [at 19 µM]

C/C=C/C(=O)C1=C(C)C=CCC1(C)C
inactive: Potency [1] | Potency [2] | Potency [3] | Potency [4] | Potency [5] | Potency [6] | outcome [8] | Potency [9] | Potency [10] | Potency [11] | Potency [17] | outcome [12] | Potency [18] | Potency [13] | Potency [19] | Potency [14] | Potency [15] | Potency [16]

CCOc1nc(F)cc2nc(S(=O)(=O)Nc3c(Cl)cccc3C(=O)OC)nn12
inactive: Potency [1] | Potency [2] | Potency [3] | Potency [4] | Potency [5] | Potency [6] | outcome [8] | Potency [20] | Potency [9] | Potency [10] | Potency [11] | Potency [17] | outcome [12] | Potency [13] | Potency [19] | Potency [14] | Potency [16]

CC(C)(C)c1cc(CCC(=O)OCCSCCOC(=O)CCc2cc(C(C)(C)C)c(O)c(C(C)(C)C)c2)cc(C(C)(C)C)c1O
inactive: Potency [1] | Potency [2] | Potency [3] | Potency [4] | Potency [5] | Potency [6] | outcome [8] | Potency [20] | Potency [9] | Potency [10] | Potency [11] | Potency [17] | outcome [12] | Potency [13] | Potency [19] | Potency [14] | Potency [15] | Potency [16]

CCc1cccc(C)c1N(C(=O)C(=O)O)C(C)COC (stereo unspecified)
inactive: Potency [1] | Potency [2] | Potency [3] | Potency [4] | Potency [5] | Potency [6] | Potency [7] | outcome [8] | Potency [20] | Potency [9] | Potency [10] | Potency [11] | outcome [12] | Potency [18] | Potency [13] | Potency [19] | Potency [14] | Potency [15] | Potency [16]

Cn1c(=O)[nH]c2ncn(C)c2c1=O
inactive: Potency [1] | Potency [2] | Potency [3] | Potency [4] | Potency [5] | Potency [6] | Potency [7] | outcome [8] | Potency [9] | Potency [10] | Potency [11] | outcome [12] | Potency [18] | Potency [13] | Potency [19] | Potency [14] | Potency [15] | Potency [16]
